According to PubChem BioAssay AID652067 (The Scripps Research Institute Molecular Screening Center, 2013):
Screen size: about 370,000 compounds; about 5,400 (1.5%) were called active.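 The calls were made as follows: active = activation above the mean of all tested compounds plus 3 SD (cut at about 5.5% in these data); inactive = the rest.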 What follows is part of a selection rich in actives, with near analogues and random picks from the rest.

Tested on: DAF-12 nuclear receptor (Haemonchus contortus)
Assay: H. contortus DAF-12 nuclear receptor activators, primary screen, cell-based, luminescence, HEK293, lit1-tk-luc reporter (AID 652067);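 also: 100% = response to 3 µM Δ7-dafachronic acid high control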
Settings: HEK293 hcDAF-12 lit1-tk-luc reporter, at 6.8 µM, hits give high values, 0% DMSO, 100% Δ7-dafachronic acid

Row | Compound | activation
1 | c1ccc2c(CCN3CCNC[C@H]3Cc3cccc4ccccc34)cccc2c1 | -0.26% (inactive)
2 | Cc1nn2c(c1-c1ccccc1)N=C(c1ccco1)CC2c1ccccc1 (stereo not given) | -0.56% (inactive)
3 | N#Cc1c(NC(=O)C2CCCO2)sc2c1CCCCC2 (stereo not given) | 6.65% (active)
4 | O=C(COC(=O)/C(=C/c1cccs1)c1cccs1)NCc1ccccc1Cl | -2.32% (inactive)
5 | O=C(c1cc2ccccc2o1)N1CCN(Cc2ccccc2)CC1 | -2.1% (inactive)
6 | Cc1ccc(NC(=O)c2cnc(SCC(=O)NCC3CCCO3)n(C)c2=O)cc1 (stereo not given) | 5.83% (active)
7 | Cc1cc(=O)oc(C)c1C(=O)NCCN(C)Cc1ccccc1 | -0.39% (inactive)
8 | Cc1cnc(NC(=O)c2ccccn2)s1 | 5.94% (active)
9 | COc1cccc(-n2c(=S)[nH]c3c(oc4ccccc43)c2=O)c1 | 5.86% (active)
10 | Cc1ccc(S(=O)(=O)NCCC(=O)NCc2ccc(Cl)cc2)cc1C | 2.24% (inactive)
11 | CC(C)Nc1nnc(SCC(=O)c2c[nH]c3ccccc23)s1 | 4.15% (inactive)
12 | Cc1ccc(C)c(N2CCN(C(=O)CCc3nc(-c4cccc(C(F)(F)F)c4)no3)CC2)c1 | 6.2% (active)
13 | O=C(NC1CCCC1)C1CSCCS(=O)(=O)N1Cc1ccccc1 (stereo not given) | -0.49% (inactive)
14 | C=CCN1C(=O)[C@@H](CC(=O)NCCCCc2ccccc2)[C@]2(C(=O)OCC)CCCCC/C=C/12 | -0.4% (inactive)
15 | N#CC1=C(N)Oc2c(sc3ccccc23)C1c1ccco1 (stereo not given) | 6.9% (active)
16 | CCCCNC(=O)C[C@@H]1C(=O)N(CCc2ccc(Cl)cc2)C2=CCCC[C@]21C(=O)OCC | -2.83% (inactive)
17 | CC(C)(C)OC(=O)NCc1cc(F)ccc1/C=C/S(=O)(=O)NCCc1ccccc1 | -0.58% (inactive)
18 | CCc1ccc(CNC(=O)CCc2nc(-c3cccs3)no2)cc1 | 0.59% (inactive)
19 | COCc1[nH]nc2c1C(c1ccccc1)N(c1ccccc1)C2=O (stereo not given) | -0.15% (inactive)
20 | COc1ccc(NC(=O)c2c(C)oc3c2CCCC3)cc1 | 1.98% (inactive)
21 | COC(=O)[C@]1(Cc2ccccc2)NC=C(C(=O)c2ccccc2)[C@@H]1c1cccc(OC)c1 | -0.48% (inactive)
22 | Brc1ccccc1C1N=C(c2ccccc2)NO1 (stereo not given) | 11% (active)
23 | COc1cccc(CNC(=O)[C@H]2CCCN2C(=O)[C@H]2CCCN2C(=O)c2ccc(F)cc2)c1 | 2.09% (inactive)

Row | Compound | activation
24 | COc1ccccc1OCC(=O)OCc1cc(-c2ccco2)on1 | -2.08% (inactive)
25 | COc1ccc(-c2csc(Cc3nc(O)cs3)n2)cc1 | 10.9% (active)
26 | CCn1c(NC(=O)c2nn(C)cc2Br)nc2ccccc21 | -2.93% (inactive)
27 | COC(=O)CC1CCc2cc(C)cc(C(CC(C)C)NC(=O)[C@H](CC(C)C)NC(=O)OCc3ccccc3)c2O1 (stereo not given in full) | -1.44% (inactive)
28 | CN1CCN(c2ccc(NC(=O)c3ccc4c(c3)OCCO4)cc2Cl)CC1 | 6.55% (active)
29 | CC(CCN1CCC(C(O)(c2ccccc2)c2ccccc2)CC1)Oc1ccc(Cl)cc1 (stereo not given) | 4.67% (inactive)
30 | Cc1nc2ccc(NC(=O)C(F)(F)F)cc2o1 | 0.11% (inactive)
31 | O=C(O)CCCC(=O)Nc1ccccc1-n1ccnc1 | -1.24% (inactive)
32 | CC(CNC(=O)c1ccc(Br)o1)NC(=O)c1ccc(Br)o1 (stereo not given) | -0.92% (inactive)
33 | O=C(Nc1ccccc1F)c1ccc(S(=O)(=O)N2CCCCCC2)cc1 | -0.38% (inactive)
34 | Cc1ccnc(-n2sc3ccccc3c2=O)n1 | 4.36% (inactive)
35 | O=C(Nc1ccccc1)Nc1nnc(COc2ccccc2F)s1 | -0.12% (inactive)
36 | Cc1nc(N2CCCCC2)sc1C=O | -0.55% (inactive)
37 | O=C(NCC1COc2ccccc2O1)c1ccc(NC(=O)c2cc(F)ccc2F)cc1 (stereo not given) | -4.01% (inactive)
38 | COC(=O)C1=C(C)NC(=S)NC1c1ccc(OC)cc1 (stereo not given) | -0.46% (inactive)
39 | O=C(Nc1ccccc1N1CCN(C(=O)c2ccccc2)CC1)c1ccco1 | -1.91% (inactive)
40 | C[C@H]1[C@H](NC(=O)c2cccc(N(C)C)c2)CC[C@@]23CCCN2C(=O)CCC[C@@H]13 | -1.72% (inactive)
41 | NS(=O)(=O)c1cc(C(=O)NCCOc2ccccc2)c(Cl)cc1Cl | -2.95% (inactive)
42 | Cc1c(Cl)cccc1NC(=O)NCCCN1CCCC1=O | -0.07% (inactive)
43 | COCCCNC(=O)C[C@H]1C[C@@]2(C(=O)OC)C(=C[C@H](C(C)(C)C)O[C@@H]2C)N(Cc2ccc(Cl)cc2Cl)C1=O | 0.08% (inactive)
44 | O=C(NC1CCC1)c1ccc(C#Cc2cccc(F)c2)c[n+]1[O-] | 1.33% (inactive)
45 | COc1cc(C(O)c2nc3ccccc3n2C)cc(OC)c1OC (stereo not given) | -1.25% (inactive)
46 | Cc1cc2nnc(SCC(=O)N3CCN(c4ccccc4)CC3)n2c(N)n1 | -2.55% (inactive)

Row | Compound | activation
47 | COc1cc(NC(=O)CN(C)S(=O)(=O)c2ccc3nc(C)sc3c2)cc(OC)c1 | -1.14% (inactive)
48 | O=C(Nc1ccccc1)Nc1nc2ccccc2s1 | 15.3% (active)
49 | CCn1c(Cc2ccc(OC)cc2)nnc1SCC(=O)Nc1ccc(N2CCOCC2)cc1 | 0.15% (inactive)
50 | CSCC[C@H](NC(=O)OC(C)(C)C)C(=O)N/N=C/c1cc2ccc(C)cc2nc1Cl | -0.35% (inactive)
51 | O=S1(=O)c2c(cccc2N2CCSCC2)Oc2ccccc2CN1Cc1cn(Cc2ccc(F)cc2)nn1 | -2.88% (inactive)
52 | Cc1ccc(C(=O)Nc2ccc3c(c2)OCCO3)cc1S(=O)(=O)N1CCOCC1 | 0.29% (inactive)
53 | COc1ccc(C(=O)C[n+]2ccc(N)c(C)c2C)cc1 | -1.41% (inactive)
54 | O=C(COC(=O)/C=C/c1ccc(Cl)cc1)NC1CCS(=O)(=O)C1 (stereo not given) | -0.16% (inactive)
55 | COc1ccc(OC)c(NC(=O)Cn2c(=O)oc3ccccc32)c1 | -1.37% (inactive)
56 | CCS(=O)(=O)c1ccc(-c2cccc(NC(=O)c3ccc(Br)o3)c2)nn1 | 1.53% (inactive)
57 | CC(C)(C)C1CCC(=NNC(=O)c2ccc(Br)o2)CC1 (stereo not given) | 0.02% (inactive)
58 | COC(=O)[C@H](CC(C)C)NS(=O)(=O)c1c(F)cccc1F | 0.07% (inactive)
59 | O=C(Nc1ccc2nc3n(c(=O)c2c1)CCCC3)c1ccc(Cl)nc1 | -2.27% (inactive)
60 | CCCCNC(=O)OC(C)CNC(=O)OC (stereo not given) | -0.33% (inactive)
61 | COCCCNC(=O)C[C@H]1C[C@@]2(C(=O)OC)C(=C[C@H](C(C)(C)C)O[C@@H]2C)N(Cc2ccc3c(c2)OCO3)C1=O | -1.12% (inactive)
62 | Cc1ccccc1NC(=O)C1CCN(c2ncccn2)CC1 | 0.03% (inactive)
63 | O=C(Cc1ccc(Cl)cc1)NC(=S)Nc1ccccc1O | -0.62% (inactive)
64 | CCOC(=O)C1CCN(C(=O)C(C)(C)NC(=O)Nc2ccc(F)c(F)c2)CC1 | -0.52% (inactive)
65 | COc1ccc(S(=O)(=O)Nc2ccc3c(c2)C(=O)N([C@H](C)CO)C[C@H](C)[C@@H](CN(C)C)OCCCC[C@H](C)O3)cc1 | -1.41% (inactive)
66 | CCCCCCCCN1C(=O)[C@@H](CC(=O)NCc2ccccc2)C[C@@]2(C(=O)OC)C1=C[C@H](C(C)(C)C)O[C@@H]2C | 1.65% (inactive)
67 | CCCCNC(=O)C[C@H]1C[C@@]2(C(=O)OC)C(=C[C@H](COCc3ccccc3)O[C@@H]2C)N(Cc2ccc(Cl)cc2Cl)C1=O | -3.26% (inactive)
68 | CC(C)CSc1nnc(-c2cccnc2)n1Cc1ccccc1 | -1.13% (inactive)
69 | CCOC(=O)/C=C/c1ccccc1O | -0.51% (inactive)

Row | Compound | activation
70 | Nc1nc2c(ncn2[C@@H]2O[C@H](C(=O)N[C@H](Cc3ccccc3)C(=O)NCC3CCCCC3)[C@@H](O)[C@H]2O)c(=O)[nH]1 | 1.38% (inactive)
71 | O=C(NCc1ccc(F)cc1)C1CCN(C(=O)Nc2ccc(F)cc2)CC1 | -1.57% (inactive)
72 | COc1cc2cc(CN(CCN3CCCC3)C(=O)Nc3ccccc3Cl)c(=O)[nH]c2cc1OC | -0.2% (inactive)
73 | COc1ccccc1N(CC(=O)Nc1ccc(C)cc1Cl)S(=O)(=O)c1cccs1 | -2.56% (inactive)
74 | O=C(OC12CCCN(C1)/C(=C/c1ccccc1)C2)c1ccco1 (stereo not given) | -0.35% (inactive)
75 | Cn1c(-c2ccco2)nc2cc3ccccc3cc21 | 17.4% (active)
76 | COc1cccc(CN2C(=O)CCC2(C)C(=O)NC2CCCCCC2)c1 (stereo not given) | -2.09% (inactive)
77 | COc1cccc(CSc2nnc(-c3cccnc3)n2Cc2ccccc2)c1 | -1.85% (inactive)
78 | C#CCNC(=O)C[C@H]1C[C@@]2(C(=O)OC)C(=C[C@H](C(C)C)O[C@@H]2C2CC2)N(Cc2ccco2)C1=O | -0.47% (inactive)
79 | O=C(Nc1cc(F)cc(F)c1)OC1CCC12CCC(c1ccccc1)CC2 (stereo not given) | 1.63% (inactive)
80 | CCC[C@H]1C(=O)CC[C@@]23CCCN2C(=O)CCC[C@@H]13 | 0.52% (inactive)
81 | COc1ccc(-c2cc(C3CCN(c4ncccc4[N+](=O)[O-])CC3)[nH]n2)cc1 | -1.95% (inactive)
82 | O=C(CSc1nc2ccccc2n1Cc1ccccc1)NNC(=S)Nc1ccccc1 | -1.89% (inactive)
83 | COc1ccc(NC(=O)N(C)C[C@@H]2OCCCC[C@@H](C)Oc3ccc(NC(=O)NC4CCCCC4)cc3C(=O)N([C@H](C)CO)C[C@@H]2C)cc1 | -0.68% (inactive)
84 | O=c1[nH]c(CCl)nc2cc(-c3ccc(Cl)cc3)sc12 | 7.46% (active)
85 | Cc1cccc(C(=O)N2CCc3c([nH]c4ccccc34)C2CC(C)C)n1 (stereo not given) | 6.78% (active)
86 | COC(=O)c1c(-c2ccc(OC)cc2)c2c(c3c4cc(OC)ccc4n(S(=O)(=O)c4ccc(F)cc4)c13)C(=O)N(C)C2 | -2.09% (inactive)
87 | c1cnc(N2CCN(c3ccc4ccccc4n3)CC2)nc1 | 9.72% (active)
88 | O=C(NCc1cccnc1)c1nc(-c2cccs2)no1 | 5.95% (active)
89 | O=C(O)c1cccc(NC(=S)N/N=C/c2c[nH]c3ccccc23)c1 | 5.99% (active)
90 | CN(CC(=O)NC(=O)Nc1ccccc1F)Cc1ccccc1 | -0.6% (inactive)
